Test results: PubChem BioAssay AID1159580 (chemical genetic matrix, 2015)
Out of some 5,500 compounds screened, about 2,000 (36%) were called active. About 18% were inconclusive and are not listed. Rule as the data show it: active = normalized growth mostly below about 0.91 (no sharp cut-off); inconclusive = no clear call, values can overlap the other calls; inactive = mostly above about 0.92. This is one part of the list.

Experiment: chemical genetic growth profiling, strain panel (AID 1159580);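 also: tested at 20 µM; growth read once vehicle control cultures reached saturation at 30 °C; 1 = growth at the plate median or of vehicle wells; lower values mean less growth of the strain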
Conditions: growth OD
[1] = S. cerevisiae deletion strains, locus YAR019C, strain CDC15, active compounds read low
[2] = S. cerevisiae deletion strains, locus YBL105C, strain PKC1, active compounds read low
[3] = S. cerevisiae deletion strains, locus YBR135W, strain CKS1, active compounds read low
[4] = S. cerevisiae deletion strains, locus YBR136W, strain MEC1, active compounds read low
[5] = S. cerevisiae deletion strains, locus YBR160W, strain CDC28, active compounds read low
[6] = S. cerevisiae deletion strains, locus YDL017W, strain CDC7, active compounds read low
[7] = S. cerevisiae deletion strains, locus YDL028C, strain MPS1, active compounds read low
[8] = S. cerevisiae deletion strains, locus YDL101C, strain DUN1, active compounds read low
[9] = S. cerevisiae deletion strains, locus YDL108W, strain KIN28, active compounds read low
[10] = S. cerevisiae deletion strains, locus YDL132W, strain cdc53, active compounds read low
[11] = S. cerevisiae deletion strains, locus YDL214C, strain PRR2, active compounds read low
[12] = S. cerevisiae deletion strains, locus YDR052C, strain DBF4, active compounds read low
[13] = S. cerevisiae deletion strains, locus YDR054C, strain cdc34, active compounds read low
[14] = S. cerevisiae deletion strains, locus YDR226W, strain ADK1, active compounds read low
[15] = S. cerevisiae deletion strains, locus YDR477W, strain SNF1, active compounds read low
[16] = S. cerevisiae deletion strains, locus YER123W, strain YCK3, active compounds read low
[17] = S. cerevisiae deletion strains, locus YER133W, strain GLC7, active compounds read low
[18] = S. cerevisiae deletion strains, locus YFL009W, strain cdc4, active compounds read low
[19] = S. cerevisiae deletion strains, locus YFL029C, strain CAK1, active compounds read low
[20] = S. cerevisiae deletion strains, locus YFR003C, strain YPI1, active compounds read low
[21] = S. cerevisiae deletion strains, locus YFR019W, strain FAB1, active compounds read low
[22] = S. cerevisiae deletion strains, locus YFR028C, strain CDC14, active compounds read low
[23] = S. cerevisiae deletion strains, locus YGR040W, strain KSS1, active compounds read low
[24] = S. cerevisiae deletion strains, locus YGR052W, strain FMP48, active compounds read low
[25] = S. cerevisiae deletion strains, locus YGR092W, strain DBF2, active compounds read low
[26] = S. cerevisiae deletion strains, locus YHR030C, strain SLT2, active compounds read low
[27] = S. cerevisiae deletion strains, locus YHR079C, strain IRE1, active compounds read low
[28] = S. cerevisiae deletion strains, locus YHR082C, strain KSP1, active compounds read low
[29] = S. cerevisiae deletion strains, locus YHR205W, strain SCH9, active compounds read low
[30] = S. cerevisiae deletion strains, locus YIL147C, strain SLN1, active compounds read low
[31] = S. cerevisiae deletion strains, locus YJL095W, strain BCK1, active compounds read low
[32] = S. cerevisiae deletion strains, locus YJL128C, strain PBS2, active compounds read low
[33] = S. cerevisiae deletion strains, locus YJL157C, strain FAR1, active compounds read low
[34] = S. cerevisiae deletion strains, locus YJR016C, strain ILV3, active compounds read low
[35] = S. cerevisiae deletion strains, locus YJR066W, strain TOR1 (second series), active compounds read low
[36] = S. cerevisiae deletion strains, locus YJR066W, strain TOR1, active compounds read low
[37] = S. cerevisiae deletion strains, locus YKL048C, strain ELM1, active compounds read low
[38] = S. cerevisiae deletion strains, locus YKL067W, strain YNK1, active compounds read low
[39] = S. cerevisiae deletion strains, locus YKL101W, strain HSL1, active compounds read low
[40] = S. cerevisiae deletion strains, locus YKL193C, strain SDS22, active compounds read low
[41] = S. cerevisiae deletion strains, locus YKL203C, strain TOR2, active compounds read low
[42] = S. cerevisiae deletion strains, locus YLR113W, strain HOG1, active compounds read low
[43] = S. cerevisiae deletion strains, locus YLR133W, strain CKI1, active compounds read low
[44] = S. cerevisiae deletion strains, locus YLR403W, strain SFP1, active compounds read low
[45] = S. cerevisiae deletion strains, locus YML070W, strain DAK1, active compounds read low
[46] = S. cerevisiae deletion strains, locus YMR001C, strain CDC5, active compounds read low
[47] = S. cerevisiae deletion strains, locus YMR205C, strain PFK2 (second series), active compounds read low
[48] = S. cerevisiae deletion strains, locus YMR277W, strain FCP1, active compounds read low
[49] = S. cerevisiae deletion strains, locus YNL006W, strain LST8, active compounds read low
[50] = S. cerevisiae deletion strains, locus YNL020C, strain ARK1, active compounds read low
[51] = S. cerevisiae deletion strains, locus YNL161W, strain CBK1, active compounds read low
[52] = S. cerevisiae deletion strains, locus YNL183C, strain NPR1, active compounds read low
[53] = S. cerevisiae deletion strains, locus YNL207W, strain RIO2, active compounds read low
[54] = S. cerevisiae deletion strains, locus YNL222W, strain SSU72, active compounds read low
[55] = S. cerevisiae deletion strains, locus YNL307C, strain MCK1 (second series), active compounds read low
[56] = S. cerevisiae deletion strains, locus YOL078W, strain AVO1, active compounds read low
[57] = S. cerevisiae deletion strains, locus YOL136C, strain PFK27, active compounds read low
[58] = S. cerevisiae deletion strains, locus YOR061W, strain CKA2, active compounds read low
[59] = S. cerevisiae deletion strains, locus YOR119C, strain RIO1, active compounds read low
[60] = S. cerevisiae deletion strains, locus YOR231W, strain MKK1, active compounds read low
[61] = S. cerevisiae deletion strains, locus YOR329C, strain SCD5, active compounds read low
[62] = S. cerevisiae deletion strains, locus YPL031C, strain PHO85, active compounds read low
[63] = S. cerevisiae deletion strains, locus YPL153C, strain RAD53, active compounds read low
[64] = S. cerevisiae deletion strains, locus YPL204W, strain HRR25, active compounds read low
[65] = S. cerevisiae deletion strains, locus YPL209C, strain IPL1, active compounds read low
[66] = S. cerevisiae deletion strains, locus YPL256C, strain CLN2, active compounds read low
[67] = S. cerevisiae deletion strains, locus YPR025C, strain CCL1, active compounds read low
[68] = S. cerevisiae deletion strains, locus YPR106W, strain ISR1, active compounds read low
[69] = S. cerevisiae deletion strains, locus YPR111W, strain DBF20, active compounds read low
[70] = S. cerevisiae deletion strains, strain NNK1, active compounds read low
[71] = S. cerevisiae deletion strains, strain TSCII, active compounds read low

Measured: normalized growth

S=C(NNC(=S)NC1CC2C=CC1C2)Nc1ccc(Br)c(Cl)c1 (stereo not drawn)
inactive: [1] 0.981 | [2] 0.987 | [3] 0.986 | [4] 0.976 | [5] 0.984 | [6] 0.986 | [7] 0.979 | [8] 0.989 | [9] 0.989 | [10] 0.987 | [11] 0.948 | [12] 0.994 | [13] 0.976 | [14] 0.982 | [15] 0.932 | [16] 0.931 | [17] 0.922 | [18] 0.98 | [19] 0.982 | [20] 0.985 | [21] 0.993 | [22] 0.986 | [23] 0.939 | [24] 0.954 | [25] 0.922 | [26] 0.889 | [27] 0.954 | [28] 1.03 | [29] 0.972 | [30] 0.983 | [31] 0.927 | [32] 0.943 | [33] 0.927 | [34] 0.984 | [35] 0.972 | [36] 1.05 | [37] 0.982 | [38] 0.94 | [39] 0.961 | [40] 0.975 | [41] 0.994 | [42] 0.896 | [43] 0.959 | [44] 0.939 | [45] 0.942 | [46] 0.984 | [47] 0.957 | [48] 0.983 | [49] 0.984 | [50] 0.952 | [51] 0.982 | [52] 1.04 | [53] 0.977 | [54] 0.991 | [55] 0.956 | [56] 0.984 | [57] 0.964 | [58] 0.947 | [59] 0.994 | [60] 0.963 | [61] 0.993 | [62] 0.928 | [63] 0.932 | [64] 0.939 | [65] 0.986 | [66] 0.987 | [67] 0.987 | [68] 0.981 | [69] 0.983 | [70] 0.983 | [71] 0.985

Cc1cccc(NC(=S)NC2CC3C=CC2C3)c1 (stereo not drawn)
active: S. cerevisiae deletion strains, locus YDL134C, strain PPH21, active compounds read low 0.904 | S. cerevisiae deletion strains, locus YEL061C, strain CIN8, active compounds read low 0.905 | S. cerevisiae deletion strains, locus YLR039C, strain RIC1, active compounds read low 0.685 | S. cerevisiae deletion strains, locus YLR085C, strain ARP6, active compounds read low 0.435 | S. cerevisiae deletion strains, locus YOL006C, strain TOP1, active compounds read low 0.182
inactive: S. cerevisiae deletion strains, locus YAL013W, strain DEP1, active compounds read low 0.939 | S. cerevisiae deletion strains, locus YBR229C, strain ROT2, active compounds read low 0.998 | S. cerevisiae deletion strains, locus YCL061C, strain MRC1, active compounds read low 0.979 | [8] 0.985 | S. cerevisiae deletion strains, locus YDR150W, strain NUM1, active compounds read low 1.01 | S. cerevisiae deletion strains, locus YGR078C, strain PAC10, active compounds read low 0.978 | S. cerevisiae deletion strains, locus YGR229C, strain SMI1, active compounds read low 0.987 | [26] 0.91 | S. cerevisiae deletion strains, locus YHR087W, strain rtc3, active compounds read low 1.02 | S. cerevisiae deletion strains, locus YJR043C, strain POL32, active compounds read low 0.926 | S. cerevisiae deletion strains, locus YJR075W, strain HOC1, active compounds read low 0.994 | S. cerevisiae deletion strains, locus YLR058C, strain SHM2 (second series), active compounds read low 0.993 | S. cerevisiae deletion strains, locus YLR262C, strain YPT6, active compounds read low 0.825 | S. cerevisiae deletion strains, locus YML094W, strain GIM5, active compounds read low 0.882 | S. cerevisiae deletion strains, locus YMR219W, strain ESC1, active compounds read low 0.984 | S. cerevisiae deletion strains, locus YMR263W, strain SAP30, active compounds read low 0.949 | S. cerevisiae deletion strains, locus YMR307W, strain GAS1, active compounds read low 0.688 | S. cerevisiae deletion strains, locus YNL128W, strain TEP1, active compounds read low 0.977 | S. cerevisiae deletion strains, locus YNL153C, strain GIM3, active compounds read low 0.98 | S. cerevisiae deletion strains, locus YNL298W, strain CLA4 (second series), active compounds read low 0.85 | S. cerevisiae deletion strains, locus YNL322C, strain KRE1, active compounds read low 0.993 | S. cerevisiae deletion strains, locus YNR030W, strain Alg12, active compounds read low 0.897 | S. cerevisiae deletion strains, locus YPL055C, strain LGE1, active compounds read low 0.913 | S. cerevisiae deletion strains, locus YPL241C, strain CIN2, active compounds read low 0.91 | S. cerevisiae deletion strains, locus YPR135W, strain CTF4, active compounds read low 0.814 | S. cerevisiae strains, strain wild type, active compounds read low 0.927

COc1cccc(NC(=S)NC2CC(C)CC(C)(C)C2)c1 (stereo not drawn)
inactive: [1] 0.986 | [2] 0.986 | [3] 0.973 | [4] 0.985 | [5] 0.978 | [6] 0.984 | [7] 0.99 | [8] 0.975 | [9] 0.989 | [10] 0.984 | [11] 0.986 | [12] 0.99 | [13] 0.967 | [14] 0.972 | [15] 0.98 | [16] 0.962 | [17] 0.962 | [18] 0.98 | [19] 0.99 | [20] 0.984 | [21] 1.02 | [22] 0.966 | [23] 0.979 | [24] 1.02 | [25] 0.895 | [26] 0.927 | [27] 0.922 | [28] 1.08 | [29] 0.995 | [30] 0.981 | [31] 0.929 | [32] 0.954 | [33] 0.976 | [34] 0.986 | [35] 0.979 | [36] 1.07 | [37] 0.989 | [38] 0.983 | [39] 0.996 | [40] 0.981 | [41] 1.03 | [42] 0.957 | [43] 0.979 | [44] 0.938 | [45] 0.978 | [46] 0.984 | [47] 1 | [48] 0.988 | [49] 0.984 | [50] 0.974 | [51] 0.971 | [52] 1.07 | [53] 0.967 | [54] 1 | [55] 0.977 | [56] 0.985 | [57] 0.964 | [58] 0.986 | [59] 1.04 | [60] 1.05 | [61] 0.984 | [62] 0.973 | [63] 0.964 | [64] 0.949 | [65] 0.99 | [66] 0.984 | [67] 0.988 | [68] 0.994 | [69] 0.991 | [70] 0.982 | [71] 0.976
